Data taken from PubChem BioAssay (NCI).
Where “and” joins values, the source holds several entries; their conditions need not be identical. Equal values may be shown once. About 83,000 compounds went through this panel and 20% of them were active in at least one assay; those are over-represented in the sample as a whole.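 Single-concentration screen, 48 h exposure, 96-well plates. Endpoint: percent growth. Below 10 = active.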 Calls of active or inactive are those of the source.

test system: MDA-MB-468 breast; assay: NCI-60 one-dose screen, 48 h (100 = growth as untreated, 0 = no growth, -100 = all killed); details: 10 µM unless noted

Row | SMILES | growth
1 | Clc1ccc(/C=C2\CCCC3=C2N=C2SC=NN2C3c2ccc(Cl)cc2)cc1 (configuration not stated) | 90.4% (inactive)
2 | O=c1c(-c2ccc3c(c2)OCO3)coc2c(CO)c(O)ccc12 | -14.5% (active)
3 | COc1ccc(OC)c(NC2=C(SCCc3ccccc3)C(=O)c3ccccc3C2=O)c1 | 65.7% (inactive)
4 | Cc1ccc(C)c2c1CCC2C(C)C (configuration not stated) | 106% (inactive)
5 | COCC(=O)Oc1cc(-c2ccc(C)cc2C)c(OC(=O)COC)c(-c2ccc(C)cc2C)c1 | -0.64% (active)
6 | COc1ccc2[nH]c(O)c(N=NC(=O)c3oc4ccccc4c3C)c2c1 | 19.9% (inactive)
7 | CN(C)c1ccc(N)c2ccccc12 | 57.8% (inactive)
8 | COc1ccc(-c2ccc(NC(=O)Nc3cccc(C(F)(F)F)c3)c(C)n2)cc1 | 27.5% (inactive)
9 | Nc1nc(Nc2cccc(F)c2)nc2ccccc12 | 8.81% (active)
10 | CCCCCCCCn1ccc2cc(NC(=O)Cn3cc(CN4CCN(CC)CC4)nn3)ccc21 | 62.1% (inactive)
11 | CCCOC(=O)c1nc(N(CC2CCCCC2)C(=O)NC)sc1/N=C/c1ccccc1 | -18.8% (active)
12 | O=C(NCCCCCCNC(=O)OCc1ccc2c(Cl)cc(Cl)c(O)c2n1)OCc1ccc2c(Cl)cc(Cl)c(O)c2n1 | -62.7% (active)
13 | N=C1/C(=C2\NC3C=CC=CC3S2)C(c2ccc(Cl)cc2)C2C(=O)N(c3ccccc3)C(=S)N12 (configuration not stated) | 97.9% (inactive)
14 | Cc1cccc(/C=C\C(=O)c2ccc(Cl)cc2)c1 | 106% (inactive) and 90.9% (inactive)
15 | Cc1cc2c(C(C)C)c(O)c(O)c(C=NCCCCC(=O)O)c2c(O)c1-c1c(C)cc2c(C(C)C)c(O)c(O)c(C=NCCCCC(=O)O)c2c1O | 35.4% (inactive)
16 | Cc1cc(=O)c2c(C)ccc(C)c2[nH]1 | 96.8% (inactive)
17 | CCN(CC)CCNc1ccc(C)c2sc3cc(C)ccc3c(=O)c12 | 66.5% (inactive)
18 | O=C(CC(=O)Nc1cccc(C(=O)O)c1)Nc1cccc(C(=O)O)c1 | 108% (inactive)
19 | O=C(c1ccccc1)C(Nc1ccccc1)c1ccccc1 (configuration not stated) | 88.7% (inactive)
20 | COc1cc(C2=Nc3c(N)nc(N)nc3NC(c3cccc(Nc4ccnc5cc(C(F)(F)F)ccc45)c3)C2)cc(OC)c1OC (configuration not stated) | 68.1% (inactive)
21 | NC(N)=N/N=C/c1ccccc1 | 94.2% (inactive)
22 | CN1NC(c2ccccc2)NN(C)C1=O | 108% (inactive)
23 | N#Cc1c(-c2ccccc2)cc(-c2ccccc2)n(CC(=O)O)c1=O | 37.8% (inactive)
24 | Cc1ccc2oc(=O)cc(-c3cc(-c4cc5ccccc5oc4=O)nc(N)c3C#N)c2c1 | 68.7% (inactive)
25 | CCCC/C=N/NC(=S)NCc1ccccc1 | 93% (inactive)
26 | COc1ccc(-c2nc3ccc(-c4nnc(SCC(=O)Nc5ccc(C(=O)/C=C/c6ccc(Cl)cc6)cc5)o4)cc3[nH]2)cc1OC | 102% (inactive)
27 | O=C(CCCCCCN1CC(=O)N2[C@@H](c3cccc(Cl)c3)c3[nH]c4ccccc4c3C[C@H]2C1=O)NO | 47.2% (inactive)
